Measurements published in the supplement of paper PMC10849652.
The full data set covers some 7,900 targets. This sample favours those with a hit. About 0.6% of all pairs of compound and target were hits. Unmarked numbers belong to inactive results.

Tests used:
Assay in all cases: log2 fold change, soluble protein after heating vs DMSO (PISA); higher = thermal stabilisation; K562 cells, 10 uM, 30 min; active = over 0.2 and 3.5 SD of the protein, either way, in both replicates (recomputed)
erlotinib = compound: C#Cc1cccc(Nc2ncnc3cc(OCCOC)c(OCCOC)cc23)c1 [erlotinib]
Method in brief: (§1)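 K562 cells at 2×10^6 cells/mL were treated with 10 μM compound for 30 min. Aliquots were heated for 3 min across 48°C-58°C, pooled, and extracted in PBS with 0.5% NP-40 at 4°C; soluble protein was the supernatant after 21,000xg for 90 min. Soluble protein was quantified by TMTpro 16plex LC-MS/MS with channel sums equalised, and reported as log2 fold change in thermal stability against DMSO controls, with values from duplicates.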

[1] = compound: C/C(=N\NC(=O)C1=CC(=CC=C1)S(=O)(=O)N2CCOCC2)/C3=C(C=CC(=C3)Cl)O
Method in brief: as §1

[2] = compound: C1=CC(=C(C=C1Cl)C2=NC3=NC=CN=C3C(=N2)NC4=CC=NC=C4)F
Method in brief: as §1

[3] = compound: C1=CC(=CC=C1C2=NC3=C(N2)C=C(C=C3)C(=O)N)OC4=CC=C(C=C4)Cl
Method in brief: as §1

[4] = compound: C1=CC2=C(C=CC(=C2)/C=C\3/C(=O)NC(=NCC4=CC=CS4)S3)N=C1
Method in brief: as §1

[5] = compound: C1=CC2=NC=CN=C2C=C1/C=C/3\C(=O)NC(=O)S3
Method in brief: as §1

[6] = compound: C1=CC=C(C=C1)C2=NC(=C(N2)C3=CC=NC=C3)C4=CC(=C(C=C4)Cl)O
Method in brief: as §1

[7] = compound: C1=CC=C2C(=C1)C3=NNC4=CC=CC(=C43)C2=O
Method in brief: as §1

[8] = compound: C1CCN(C1)C(=O)NC2=CC=CC(=C2)NC3=NC=C(C(=N3)NCCC4=CN=CN4)Br
Method in brief: as §1

[9] = compound: C1CN(CCC1(CC2=CC=C(C=C2)Cl)N)C3=NC=NC4=C3C=CN4
Method in brief: as §1

IRAK-1-4 Inhibitor I = compound: C1COCCN1CCN2C3=CC=CC=C3N=C2NC(=O)C4=CC(=CC=C4)[N+](=O)[O-] [IRAK-1-4 Inhibitor I]
Method in brief: as §1

ibrutinib = compound: C=CC(=O)N1CCC[C@@H](n2nc(-c3ccc(Oc4ccccc4)cc3)c3c(N)ncnc32)C1 [ibrutinib]
Method in brief: as §1

[10] = compound: CC(=O)c1cnc2ccc(-c3cc(Cl)c(O)c(Cl)c3)nc2c1N[C@H]1CC[C@H](CN(C)C)CC1
Method in brief: as §1

ralimetinib = compound: CC(C)(C)Cn1c(N)nc2ccc(-c3[nH]c(C(C)(C)C)nc3-c3ccc(F)cc3)nc21 [ralimetinib]
Method in brief: as §1

[11] = compound: CC(C)(O)CC(=O)NCCn1ccc2ncnc(Nc3ccc(Oc4cccc(C(F)(F)F)c4)c(Cl)c3)c21
Method in brief: as §1

[12] = compound: CC(C)C1=C2N=C(C=C(N2N=C1)NCC3=CC=CC=C3)NCCCCCCN
Method in brief: as §1

[13] = compound: CC(C)C[C@@H](C=O)NC(=O)[C@H](CC(C)C)NC(=O)[C@H](CC(C)C)NC(=O)OCc1ccccc1
Method in brief: as §1

pinometostat = compound: CC(C)N(C[C@H]1O[C@@H](n2cnc3c(N)ncnc32)[C@H](O)[C@@H]1O)[C@H]1C[C@@H](CCc2nc3cc(C(C)(C)C)ccc3[nH]2)C1 [pinometostat]
Method in brief: as §1

[14] = compound: CC1=C(C(CC(=O)N1)C2=CC=C(C=C2)C(F)(F)F)C(=O)NC3=C(C=C4C(=C3)C=NN4)F
Method in brief: as §1

[15] = compound: CC1=C(C2=C(C=C1)C(=O)C3=CC=CC=C3N2CCCN)C
Method in brief: as §1

Chain of UniProt Q99615 (Q99615 whole entry, looked up): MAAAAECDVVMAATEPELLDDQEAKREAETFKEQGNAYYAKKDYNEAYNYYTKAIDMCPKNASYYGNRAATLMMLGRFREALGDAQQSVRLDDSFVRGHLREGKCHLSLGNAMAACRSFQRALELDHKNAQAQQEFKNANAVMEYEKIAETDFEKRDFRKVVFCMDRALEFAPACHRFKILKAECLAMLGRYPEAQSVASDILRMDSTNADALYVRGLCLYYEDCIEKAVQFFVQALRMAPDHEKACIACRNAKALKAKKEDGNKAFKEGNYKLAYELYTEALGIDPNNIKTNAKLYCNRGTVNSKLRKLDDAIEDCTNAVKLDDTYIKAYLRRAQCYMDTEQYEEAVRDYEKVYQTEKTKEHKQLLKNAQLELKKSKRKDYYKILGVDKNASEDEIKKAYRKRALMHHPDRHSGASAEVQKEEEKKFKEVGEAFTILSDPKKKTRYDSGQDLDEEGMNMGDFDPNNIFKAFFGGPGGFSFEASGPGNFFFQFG
Chain of UniProt Q16850 (Q16850 whole entry, looked up): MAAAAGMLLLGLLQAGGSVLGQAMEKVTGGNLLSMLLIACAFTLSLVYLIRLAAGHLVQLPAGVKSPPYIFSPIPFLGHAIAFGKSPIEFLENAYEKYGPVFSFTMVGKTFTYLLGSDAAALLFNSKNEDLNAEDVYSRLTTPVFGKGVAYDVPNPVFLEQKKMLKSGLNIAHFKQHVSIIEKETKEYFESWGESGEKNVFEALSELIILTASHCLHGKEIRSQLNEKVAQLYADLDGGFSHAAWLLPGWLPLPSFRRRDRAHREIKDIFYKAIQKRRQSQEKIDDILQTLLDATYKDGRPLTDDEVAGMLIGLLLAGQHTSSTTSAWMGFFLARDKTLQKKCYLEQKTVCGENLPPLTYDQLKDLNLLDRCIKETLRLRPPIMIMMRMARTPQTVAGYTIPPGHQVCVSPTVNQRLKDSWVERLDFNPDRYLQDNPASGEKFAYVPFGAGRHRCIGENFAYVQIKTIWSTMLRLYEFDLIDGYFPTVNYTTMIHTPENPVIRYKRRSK
Chain of UniProt P10619 (P10619 whole entry, looked up): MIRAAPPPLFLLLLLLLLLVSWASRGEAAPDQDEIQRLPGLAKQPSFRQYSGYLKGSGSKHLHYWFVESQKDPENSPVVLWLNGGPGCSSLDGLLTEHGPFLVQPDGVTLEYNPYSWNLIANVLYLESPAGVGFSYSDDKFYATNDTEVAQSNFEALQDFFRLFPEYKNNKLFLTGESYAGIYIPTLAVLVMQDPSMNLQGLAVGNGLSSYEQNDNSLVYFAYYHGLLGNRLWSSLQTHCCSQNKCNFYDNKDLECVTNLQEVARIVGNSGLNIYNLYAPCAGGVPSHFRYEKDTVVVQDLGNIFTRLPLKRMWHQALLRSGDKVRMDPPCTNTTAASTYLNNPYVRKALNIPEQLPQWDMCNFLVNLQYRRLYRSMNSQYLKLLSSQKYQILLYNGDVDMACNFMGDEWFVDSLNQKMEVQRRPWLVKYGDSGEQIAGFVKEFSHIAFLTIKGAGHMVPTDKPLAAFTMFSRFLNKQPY
Chain of UniProt Q9Y5Q0 (Q9Y5Q0 whole entry, looked up): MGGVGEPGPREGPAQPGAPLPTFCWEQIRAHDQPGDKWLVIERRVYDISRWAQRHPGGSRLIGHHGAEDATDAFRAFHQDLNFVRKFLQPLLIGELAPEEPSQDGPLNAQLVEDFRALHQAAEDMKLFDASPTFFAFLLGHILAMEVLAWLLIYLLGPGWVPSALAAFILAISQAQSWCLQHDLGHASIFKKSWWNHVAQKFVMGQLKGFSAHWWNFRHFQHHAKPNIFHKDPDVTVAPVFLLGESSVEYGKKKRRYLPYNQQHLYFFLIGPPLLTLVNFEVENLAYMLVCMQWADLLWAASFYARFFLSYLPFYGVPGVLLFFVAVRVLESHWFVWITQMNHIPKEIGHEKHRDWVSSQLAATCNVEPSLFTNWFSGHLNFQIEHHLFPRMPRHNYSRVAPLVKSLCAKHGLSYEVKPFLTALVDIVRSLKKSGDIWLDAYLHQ
Chain of UniProt Q9NSI2 (Q9NSI2 whole entry, looked up): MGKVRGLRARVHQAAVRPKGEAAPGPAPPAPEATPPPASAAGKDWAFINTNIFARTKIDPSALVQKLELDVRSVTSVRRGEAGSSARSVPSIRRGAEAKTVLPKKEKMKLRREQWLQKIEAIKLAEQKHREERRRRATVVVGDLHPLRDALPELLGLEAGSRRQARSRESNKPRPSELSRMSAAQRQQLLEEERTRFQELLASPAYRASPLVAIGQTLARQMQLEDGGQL
Chain of UniProt Q7Z7A3 (Q7Z7A3 whole entry, looked up): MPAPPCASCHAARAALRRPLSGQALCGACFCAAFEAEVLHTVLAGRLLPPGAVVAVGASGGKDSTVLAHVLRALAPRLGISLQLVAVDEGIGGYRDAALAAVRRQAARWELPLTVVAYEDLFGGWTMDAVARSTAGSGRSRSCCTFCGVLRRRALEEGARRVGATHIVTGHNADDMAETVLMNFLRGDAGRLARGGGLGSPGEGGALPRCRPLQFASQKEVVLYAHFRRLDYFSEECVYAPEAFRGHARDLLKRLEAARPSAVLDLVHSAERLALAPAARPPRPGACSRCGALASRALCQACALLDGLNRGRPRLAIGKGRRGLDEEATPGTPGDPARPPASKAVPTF
Chain of UniProt Q8N6R0 (Q8N6R0 whole entry, looked up): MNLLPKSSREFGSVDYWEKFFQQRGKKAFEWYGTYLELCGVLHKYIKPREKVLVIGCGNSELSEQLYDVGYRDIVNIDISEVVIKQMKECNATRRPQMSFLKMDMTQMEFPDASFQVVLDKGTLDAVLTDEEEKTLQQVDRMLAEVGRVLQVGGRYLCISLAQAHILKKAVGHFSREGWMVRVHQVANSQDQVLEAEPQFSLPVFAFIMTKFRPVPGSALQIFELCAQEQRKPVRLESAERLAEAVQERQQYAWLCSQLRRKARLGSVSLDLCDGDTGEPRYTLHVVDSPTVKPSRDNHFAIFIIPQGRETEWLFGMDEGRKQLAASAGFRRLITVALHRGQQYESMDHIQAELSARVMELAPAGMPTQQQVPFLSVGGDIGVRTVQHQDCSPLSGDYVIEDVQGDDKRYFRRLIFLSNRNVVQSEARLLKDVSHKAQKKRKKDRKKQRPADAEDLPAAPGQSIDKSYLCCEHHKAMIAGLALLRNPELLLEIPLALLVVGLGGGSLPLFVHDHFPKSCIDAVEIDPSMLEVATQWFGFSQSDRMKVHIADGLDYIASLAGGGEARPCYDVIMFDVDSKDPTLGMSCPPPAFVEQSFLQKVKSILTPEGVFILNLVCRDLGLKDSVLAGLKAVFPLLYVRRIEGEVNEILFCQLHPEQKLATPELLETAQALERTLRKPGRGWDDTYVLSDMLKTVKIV
Chain of UniProt Q9UPT5 (Q9UPT5 whole entry, looked up): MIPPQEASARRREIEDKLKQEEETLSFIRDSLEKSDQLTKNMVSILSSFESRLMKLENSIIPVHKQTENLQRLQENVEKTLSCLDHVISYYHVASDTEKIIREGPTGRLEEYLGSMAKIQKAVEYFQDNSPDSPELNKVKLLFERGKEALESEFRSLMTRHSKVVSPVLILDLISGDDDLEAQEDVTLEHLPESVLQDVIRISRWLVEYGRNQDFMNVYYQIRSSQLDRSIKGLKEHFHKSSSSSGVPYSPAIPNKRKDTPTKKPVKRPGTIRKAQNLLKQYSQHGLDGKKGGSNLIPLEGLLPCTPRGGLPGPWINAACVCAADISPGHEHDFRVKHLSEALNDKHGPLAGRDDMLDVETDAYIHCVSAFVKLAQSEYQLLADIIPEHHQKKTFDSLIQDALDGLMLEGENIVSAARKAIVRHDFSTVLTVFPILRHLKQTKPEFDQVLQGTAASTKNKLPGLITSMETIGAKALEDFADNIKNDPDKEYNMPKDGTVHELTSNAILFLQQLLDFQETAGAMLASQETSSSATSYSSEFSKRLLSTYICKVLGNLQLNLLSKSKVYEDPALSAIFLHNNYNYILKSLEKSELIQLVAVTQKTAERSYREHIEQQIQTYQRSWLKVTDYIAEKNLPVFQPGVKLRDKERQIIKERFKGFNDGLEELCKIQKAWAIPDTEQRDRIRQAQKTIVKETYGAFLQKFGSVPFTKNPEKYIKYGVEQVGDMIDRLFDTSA
Chain of UniProt O60911 (O60911 whole entry, looked up): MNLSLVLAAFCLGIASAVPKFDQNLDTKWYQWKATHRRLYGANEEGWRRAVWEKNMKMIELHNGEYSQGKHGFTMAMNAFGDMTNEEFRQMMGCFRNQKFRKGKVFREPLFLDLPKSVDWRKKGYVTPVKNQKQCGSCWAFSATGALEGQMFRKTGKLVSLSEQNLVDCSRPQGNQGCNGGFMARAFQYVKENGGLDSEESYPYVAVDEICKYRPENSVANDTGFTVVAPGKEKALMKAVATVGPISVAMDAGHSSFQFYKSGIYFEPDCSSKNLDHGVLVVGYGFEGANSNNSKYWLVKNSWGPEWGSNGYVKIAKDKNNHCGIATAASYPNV
Chain of UniProt O75477 (O75477 whole entry, looked up): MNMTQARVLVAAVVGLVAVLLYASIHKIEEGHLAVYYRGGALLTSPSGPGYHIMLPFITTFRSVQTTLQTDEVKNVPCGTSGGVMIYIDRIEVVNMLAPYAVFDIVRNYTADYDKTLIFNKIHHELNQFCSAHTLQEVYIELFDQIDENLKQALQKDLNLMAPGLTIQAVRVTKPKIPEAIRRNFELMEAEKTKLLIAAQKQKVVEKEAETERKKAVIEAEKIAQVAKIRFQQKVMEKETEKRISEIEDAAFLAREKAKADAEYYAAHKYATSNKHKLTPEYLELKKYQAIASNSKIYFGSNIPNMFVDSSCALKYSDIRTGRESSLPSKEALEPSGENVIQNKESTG
Chain of UniProt P25685 (P25685 whole entry, looked up): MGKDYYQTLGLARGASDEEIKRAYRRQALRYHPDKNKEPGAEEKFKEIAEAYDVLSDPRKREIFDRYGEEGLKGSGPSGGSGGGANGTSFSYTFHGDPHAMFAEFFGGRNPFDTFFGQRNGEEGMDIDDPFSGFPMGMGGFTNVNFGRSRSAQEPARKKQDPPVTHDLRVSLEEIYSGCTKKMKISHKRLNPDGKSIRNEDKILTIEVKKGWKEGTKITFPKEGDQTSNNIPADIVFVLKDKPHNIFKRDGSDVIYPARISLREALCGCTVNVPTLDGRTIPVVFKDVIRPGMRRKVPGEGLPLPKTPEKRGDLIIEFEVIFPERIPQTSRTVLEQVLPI

| Target | log2 fold change (erlotinib) | log2 fold change [1] | log2 fold change [2] | log2 fold change [3] | log2 fold change [4] | log2 fold change [5] | log2 fold change [6] | log2 fold change [7] | log2 fold change [8] | log2 fold change [9] | log2 fold change (IRAK-1-4 Inhibitor I) | log2 fold change (ibrutinib) | log2 fold change [10] | log2 fold change (ralimetinib) | log2 fold change [11] | log2 fold change [12] | log2 fold change [13] | log2 fold change (pinometostat) | log2 fold change [14] | log2 fold change [15] |
| --- | --- | --- | --- | --- | --- | --- | --- | --- | --- | --- | --- | --- | --- | --- | --- | --- | --- | --- | --- | --- |
| CTSA (UniProt P10619) | -0.058 | -0.065 | 0.001 | -0.004 | -0.053 | 0.018 | 0.04 | 0.003 | 0.021 | 0.051 | -0.006 | 0.017 | 0.038 | -0.027 | 0.027 | -0.204 | -0.017 | 0.014 | 0.014 | -0.058 |
| FAM160B1 (UniProt Q5W0V3) | 0.034 | 0.085 | 0.012 | -0.007 | 0.019 | 0.037 | -0.005 | 0 | -0.035 | -0.021 | 0.019 | 0.012 | 0.03 | 0.005 | -0.05 | -0.285 (active) | 0.019 | -0.019 | -0.036 | -0.051 |
| DNAJC7 (UniProt Q99615) | 0.02 | 0.065 | 0.061 | -0.002 | 0.014 | 0.024 | 0.013 | 0.023 | 0.005 | -0.043 | -0.041 | -0.012 | -0.007 | -0.014 | -0.022 | -0.117 | 0.023 | -0.034 | -0.003 | 0.04 |
| CTSV (UniProt O60911) | 0.043 | -0.105 | 0.023 | -0.054 | 0.035 | -0.004 | 0.024 | 0.023 | 0.04 | 0.022 | 0.032 | -0.002 | 0.09 | -0.035 | -0.005 | -0.917 (active) | 0.14 | 0.011 | -0.054 | 0.125 |
| DNAH11 (UniProt Q96DT5) | -0.252 | -0.237 | 0.001 | 0.085 | 0.012 | -0.023 | -0.28 | -0.001 | 0.125 | 0.119 | 0.038 | 0.103 | 0.126 | -0.285 | 0.047 | -0.001 | 0.041 | -0.019 | -0.012 | -0.137 |
| DIP2A (UniProt Q14689) | -0.002 | 0.07 | 0.055 | 0.103 | -0.145 | 0.076 | 0.037 | 0.043 | 0.03 | 0.053 | -0.036 | 0.053 | -0.06 | 0.102 | 0.003 | -0.023 | 0.118 | 0.064 | 0.084 | 0.018 |
| EEF1AKNMT (UniProt Q8N6R0) | 0.063 | 0.15 | 0.008 | -0.022 | 0.114 | 0.013 | 0.091 | 0.058 | 0.023 | -0.061 | -0.081 | -0.116 | -0.026 | 0.141 | -0.097 | -0.199 | 0.127 | 0.354 (active) | -0.029 | 0.13 |
| CYP51A1 (UniProt Q16850) | -0.09 | 0.019 | -0.248 | -0.002 | 0.007 | 0.018 | -0.096 | 0.089 | 0.014 | 0.137 | -0.129 | 0.039 | -0.028 | 0.064 | 0.245 | 0.782 (active) | 0.07 | 0.045 | -0.013 | -0.006 |
| DYNC1I2 isoform 5 (UniProt Q13409) | -0.009 | -0.016 | -0.033 | 0.003 | 0.025 | -0.006 | 0.057 | 0.016 | 0.007 | 0.018 | 0.022 | 0.016 | 0.022 | 0.013 | -0.003 | 0.041 | 0.062 | -0.019 | -0.015 | -0.032 |
| FADS3 (UniProt Q9Y5Q0) | 0.03 | -0.005 | 0.104 | 0.017 | 0.064 | 0.058 | 0.04 | 0.001 | -0.055 | 0.05 | 0.029 | 0.018 | -0.031 | -0.064 | -0.121 | -0.011 | 0.102 | 0.038 | -0.033 | 0.054 |
| ERLIN1 (UniProt O75477) | -0.081 | 0.013 | -0.097 | -0.001 | -0.015 | -0.011 | -0.006 | -0.047 | 0.008 | -0.124 | -0.073 | -0.06 | 0.105 | 0.054 | -0.018 | -0.269 (active) | -0.007 | 0.098 | 0.012 | 0.068 |
| DNAJB1 (UniProt P25685) | 0.005 | 0.017 | 0.012 | 0.008 | 0.024 | 0.053 | 0.024 | -0.025 | -0.019 | 0.009 | -0.059 | -0.011 | -0.017 | 0 | -0.012 | -0.015 | -0.065 | -0.086 | -0.004 | 0.022 |
| CTU1 (UniProt Q7Z7A3) | 0.05 | -0.01 | 0.079 | 0.047 | 0.079 | 0.011 | 0.04 | 0.042 | 0.032 | 0.008 | 0.026 | 0.041 | 0.02 | 0.005 | -0.054 | -0.052 | -0.041 | 0.007 | 0.007 | -0.021 |
| FAM207A (UniProt Q9NSI2) | -0.082 | -0.092 | -0.039 | -0.032 | -0.204 | -0.018 | -0.027 | 0.006 | -0.159 | -0.054 | -0.043 | -0.082 | 0.057 | 0.123 | -0.033 | -0.066 | 0.088 | 0.024 | 0.005 | 0.038 |
| EDC4 (UniProt Q6P2E9) | -0.045 | 0.1 | -0.058 | 0.017 | -0.177 | -0.069 | -0.035 | -0.151 | -0.023 | -0.041 | -0.041 | -0.001 | -0.387 (active) | 0.019 | 0.007 | -0.181 | 0.022 | 0.05 | -0.016 | -0.032 |
| EXOC7 (UniProt Q9UPT5) | 0.032 | 0.074 | 0.001 | -0.042 | 0.048 | 0.016 | 0.011 | -0.016 | -0.023 | -0.014 | -0.047 | -0.029 | 0.002 | 0.049 | -0.109 | -0.276 | 0.044 | 0.043 | 0.041 | 0.045 |
